In the supplement of paper PMC7726561:
Whole data set: some 1,100 sequences, median “thermal melting temperature (Tm) of peptide-HLA complex” near 58, cut for the lowest 2% near 42. Only a selection was taken, and the lowest values are over-represented in it overall.
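Note: lysates heated 10 min at 37–73 °C, complexes pulled down with pan-HLA I antibody, peptide signal by DIA-MS relative to 37 °C, Tm where half the complex is unfolded.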

What follows are sequences tested against HLA-A*02:01 (assay: thermal melting temperature (Tm) of peptide-HLA complex; higher = more thermostable pHLA complex). Details: C1R-A*02:01.
FQVDEIYTV was tested, and the thermal melting temperature was 56 °C. Sequence VLIDYQRNV has a thermal melting temperature of 60.1 °C. In the case of HLIDDLLAA, the thermal melting temperature is reported as 41.1 °C. TLSDLRVYL showed a thermal melting temperature of 64.7 °C. In the case of GLLENIPRV, the thermal melting temperature is reported as 64.8 °C. RLLDGAFKL showed a thermal melting temperature of 49.9 °C. SIHDVTFQV showed a thermal melting temperature of 57.4 °C. Sequence SLQEEIAKL has a thermal melting temperature of 53.4 °C. HLAIKLEQV showed a thermal melting temperature of 59.5 °C. SILSEVQQA was tested, and the thermal melting temperature was 53.3 °C. HLFETISQA showed a thermal melting temperature of 54.9 °C. With RLAEALPKQSV the thermal melting temperature was 41.8 °C. ILDQKVALL showed a thermal melting temperature of 41.7 °C. With SLLPFLKAV the thermal melting temperature was 61.9 °C. RVIGTLEEV gave a thermal melting temperature of 57.6 °C. VILESDPQQVV gave a thermal melting temperature of 40.1 °C. QLTNVILHL showed a thermal melting temperature of 58.7 °C. Work on SQTFVNPHV yielded a thermal melting temperature of 57.8 °C. For VLLKARLVPA, the thermal melting temperature was 59.7 °C. For FLLEQEKTQAL, the thermal melting temperature was 59 °C. Work on ALFPAPLAQI yielded a thermal melting temperature of 62.7 °C. Sequence SLFPGKLEV has a thermal melting temperature of 60.4 °C. Sequence ILEEKGLSQV has a thermal melting temperature of 59.1 °C. ILANDGVLLAA gave a thermal melting temperature of 59.6 °C. With AMNDILAQV the thermal melting temperature was 62.2 °C. With VLDEEIAKA the thermal melting temperature was 40.7 °C. For TLLDPNEKYLL, the thermal melting temperature was 61.3 °C. Sequence GLDPQGDRSFL has a thermal melting temperature of 57 °C. IIADMDKWTV was tested, and the thermal melting temperature was 54.6 °C. For KLDQVIIHV, the thermal melting temperature was 60.5 °C. In the case of SLLENIAKA, the thermal melting temperature is reported as 60.6 °C. Work on RLMNDMTAV yielded a thermal melting temperature of 58.9 °C. In the case of RIADGLPVAV, the thermal melting temperature is reported as 41 °C. For KLLWTTSRV, the thermal melting temperature was 60.1 °C. Sequence GLDPNKPPEL has a thermal melting temperature of 61 °C. With VMLDVPIRL the thermal melting temperature was 55.9 °C. In the case of KIIEYSVYL, the thermal melting temperature is reported as 59.5 °C. IQDFEMPTV was tested, and the thermal melting temperature was 50.9 °C. In the case of SLAQYLINA, the thermal melting temperature is reported as 56.7 °C. GLSTEGIYRV gave a thermal melting temperature of 60.9 °C. With QLYNQIIKL the thermal melting temperature was 56.1 °C. With FLPDPSALQNL the thermal melting temperature was 55 °C.
